LASV entry inh = Lassa virus entry inhibition; Lassa virus pseudotype entry inhibition, cell reporter; Potency, µM (highest dose often 37.9 µM), most hits filed as inhibitors; 1.2% of 300,000 active; calls by dose curve; tested in HEK293 cells; also: nearly all actives have a fitted effect of over 50% in size
VACV Venus inh = vaccinia inhibition (Venus reporter) | Vaccinia virus Venus reporter expression, fluorescence | Potency, µM (highest dose often 36.5 µM), most hits filed as inhibitors | 0.46% of 330,000 active; calls by dose curve; tested in A549 cells; also: nearly all actives have a fitted effect of over 30% in size
HCV inh = blocks hepatitis C virus. Huh7.5.1 HCVcc-Cre infection, luciferase reporter, 44 h. Potency, µM (doses to about 41.8 µM), hits mostly inhibitors. 3.4% of 340,000 active. AID 651820; active = well fitted inhibition curve with a large enough effect; inconclusive = small, poorly fitted or top-dose-only effect, or another doubt; inactive = no such curve, though single readings can be large or run the other way
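Antiviral activity was scored by luciferase reporter output from cells infected with HCVcc-Cre (~0.5 moi) in presence of compound, 44 h infection period, cells seeded 1,000/well 4 h prior.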
Marburg entry inh = blocks Marburg virus binding to or entry into cells | 1.8% of 300,000 active | Potency, µM (top dose mostly 37.8 µM), most hits filed as inhibitors | AID 540276 | Marburg virus pseudotyped entry inhibition, cell reporter; calls by dose curve; tested in HEK293 cells
Vaccinia mCherry = inhibitors of vaccinia virus infection (mCherry reporter signal) | Vaccinia virus mCherry reporter infection, fluorescence | Potency, µM (doses to about 36.5 µM), most hits filed as inhibitors | 0.63% of 310,000 active; calls by dose curve; tested in A549 cells; also: nearly all actives have a fitted effect of over 35% in size
Each line names hits and unclear results; the compound was inactive in the other large screens. Most compounds without a hit are left out; they make up all but 4.6% or so of the library.

CC(C)=CCCC(C)CN1CCC(N2CCC(C(=O)N3CCOCC3)CC2)CC1 (stereo unspecified)	HCV inh 0.891µM (no result: LASV entry inh, VACV Venus inh, Marburg entry inh, Vaccinia mCherry)
Cc1cnc(SCc2ccccn2)nc1C1CCCN(Cc2ccsc2)C1 (stereo unspecified)	none (no result: LASV entry inh, HCV inh, Marburg entry inh)
Cc1ccc2nc(SCC(=O)NC3CCCc4ccccc43)[nH]c2c1 (stereo unspecified)	LASV entry inh inconclusive, VACV Venus inh inconclusive, HCV inh 11.2µM, Marburg entry inh inconclusive, Vaccinia mCherry inconclusive
C=C(C)CO[C@H]1C=C[C@@H](c2ccccc2)O[C@H]1CO	none (no result: LASV entry inh, VACV Venus inh, HCV inh, Vaccinia mCherry)
CN1CCN(S(=O)(=O)c2ccc(SCCOc3ccccc3)nc2)CC1	LASV entry inh inconclusive, Marburg entry inh inconclusive
Oc1c(CN2CCCCC2)cc(COCc2ccccc2)c2cccnc12	LASV entry inh 2.2µM, VACV Venus inh inconclusive, HCV inh 10µM, Marburg entry inh inconclusive, Vaccinia mCherry 2.5µM
COc1ccc2c(c1)[C@H]1[C@H](CO2)[C@H](c2ccccc2)[C@]2(C)C(=O)Nc3cc(OC)c(OC)cc3C(=O)N12	VACV Venus inh inconclusive, HCV inh 10µM, Vaccinia mCherry inconclusive (no result: LASV entry inh, Marburg entry inh)
OC1(c2ccc3c(c2)CN(Cc2nccs2)CCO3)CCN(c2ccccc2F)CC1	none (no result: LASV entry inh, HCV inh, Marburg entry inh)
CCC(C(=O)NCCc1ccccc1)n1nc(C)c2sc3ccccc3c2c1=O (stereo unspecified)	none (no result: HCV inh)
CCn1c(-c2ccccc2)c(C(=O)CCl)c2ccccc21	HCV inh 8.9µM (no result: LASV entry inh, Marburg entry inh)
CCn1c2ccccc2c(=O)c2ccccc21	HCV inh inconclusive
CC(=O)Oc1ccc(C(=O)Nc2ccccc2NC(=O)c2ccc(OC(C)=O)cc2)cc1	none (no result: LASV entry inh, VACV Venus inh, Marburg entry inh, Vaccinia mCherry)
CCc1ccc(NC(=O)CSc2ccnc(=O)[nH]2)cc1	none (no result: HCV inh, Marburg entry inh)
CC(=O)Nc1cccc(/C(C)=N/NC(=O)c2ccc(O)cc2)c1	none
CCOC(=O)c1sc(NCc2ccco2)c(-c2nc3ccccc3s2)c1N	HCV inh 10µM (no result: Vaccinia mCherry)
CCOC(=O)c1cc(-c2ccccc2)n(CC(=O)Nc2ccc(OC)cc2OC)c1C	none (no result: HCV inh, Marburg entry inh)
Cc1ccc(NC(=O)c2cccc(S(=O)(=O)N3CCN(c4ccccc4)CC3)c2)nc1	HCV inh 13µM, Marburg entry inh inconclusive
COc1ccc(C(=O)N/N=C/c2ccc3cccc(OCc4ccccc4)c3n2)cc1	LASV entry inh inconclusive, VACV Venus inh inconclusive, HCV inh 8.9µM, Marburg entry inh inconclusive, Vaccinia mCherry inconclusive
CC(C)(C)c1ccc(CNc2cc(N3CCOCC3)ccc2[N+](=O)[O-])cc1	LASV entry inh inconclusive, HCV inh 10µM, Marburg entry inh inconclusive (no result: Vaccinia mCherry)
CC(C)Oc1ccccc1C1C=C(C(=O)O)Nc2ncnn21 (stereo unspecified)	none (no result: HCV inh)
Cn1c(=O)[nH]c(=O)c2c1nc(SCC(=O)Nc1ccccc1)n2Cc1ccccc1	HCV inh 11µM (no result: LASV entry inh, Marburg entry inh)
Cc1cc2nc(-c3ccc(SCC(=O)Nc4ccc(S(=O)(=O)NC5CC5)cc4)nc3)[nH]c2cc1C	LASV entry inh inconclusive, HCV inh inconclusive, Marburg entry inh 4.5µM
C#CCOCCOCCOCCNc1nc(N2CCN(C(=O)CCCCCCCCCCNC(=O)Cn3cc(C[C@@H](C)O)nn3)CC2)nc(N2CCN(C(=O)CCCCCCCCCCNC(=O)Cn3cc(C[C@@H](C)O)nn3)CC2)n1	VACV Venus inh inconclusive (no result: LASV entry inh, Marburg entry inh)
Cc1ccc(C)c(Nc2ncnc3onc(C)c23)c1	LASV entry inh inconclusive (no result: HCV inh, Marburg entry inh)
COc1cc(C(=O)OCCc2cc3ccccc3c(=O)o2)cc(OC)c1OC	HCV inh 3.5µM (no result: LASV entry inh, Marburg entry inh)
COc1ccccc1NC(=O)COc1ccc(Br)cc1CO	none (no result: VACV Venus inh, Vaccinia mCherry)
CC1(C)Cc2c(ccc3ccccc23)C(c2cc3ccccc3oc2=O)=N1	LASV entry inh 13µM, HCV inh inconclusive, Marburg entry inh 5.8µM (no result: VACV Venus inh, Vaccinia mCherry)
S=c1nc[nH]c2c1sc1nc(-c3ccccc3)c3c(c12)CCCC3	VACV Venus inh inconclusive, Vaccinia mCherry 14µM (no result: LASV entry inh, Marburg entry inh)
CCNc1sc(C(=O)c2cccs2)c(N)c1C#N	VACV Venus inh inconclusive, HCV inh 12.6µM, Marburg entry inh inconclusive (no result: Vaccinia mCherry)
CC(=O)N1CCc2cc(CNS(=O)(=O)c3ccc(Cl)s3)ccc21	LASV entry inh inconclusive (no result: HCV inh, Marburg entry inh)

From PubChem BioAssay
